# CYP2C9 act: activators of human CYP2C9; 96,000 compounds, 1.4% hits; AID 1024; activation factor at 5 µM; recombinant CYP2C9, luciferin-H conversion, luminescence; active compounds read high; factor 1 = untreated enzyme, 0 = blocked;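 active = activation factor of 2 or more for CYP2C9 at a 5 µM dose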
# Target sequence (P11712 whole entry, looked up): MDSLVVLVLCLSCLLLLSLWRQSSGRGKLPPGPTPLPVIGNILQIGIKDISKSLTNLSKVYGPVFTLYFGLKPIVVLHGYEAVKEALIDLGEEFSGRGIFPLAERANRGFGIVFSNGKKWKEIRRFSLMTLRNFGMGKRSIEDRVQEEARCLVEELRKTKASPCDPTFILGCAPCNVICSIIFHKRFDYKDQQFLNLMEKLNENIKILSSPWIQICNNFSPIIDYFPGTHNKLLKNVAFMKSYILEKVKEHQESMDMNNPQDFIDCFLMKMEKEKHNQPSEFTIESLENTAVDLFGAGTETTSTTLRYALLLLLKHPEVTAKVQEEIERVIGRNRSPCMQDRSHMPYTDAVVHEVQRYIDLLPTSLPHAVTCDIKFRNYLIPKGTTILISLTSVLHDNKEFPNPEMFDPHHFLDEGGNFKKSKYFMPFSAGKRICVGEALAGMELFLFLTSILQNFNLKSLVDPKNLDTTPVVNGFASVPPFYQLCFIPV
# CYP2C19 inh: inhibitors of human CYP2C19. P33261. AID 778. inhibition, % at 5 µM. CYP2C19 Supersomes, luciferin-H EGE luminescence, 30 min. 96,000 compounds, 21% hits;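 active = CYP2C19 inhibition above a set limit at 5 µM in the primary screen, cut at about 50% in these data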
# MRP-1 activ: activates MRP-1; 140,000 compounds, 0.61% hits; AID 799; viability increase, % at 10 µM; H69AR cells + doxorubicin, viability rescue, CellTiter-Glo;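 active = viability gain under doxorubicin at or above a set limit, the compound median plus 3 SD, cut at about 4.7% in these data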;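 also: MRP-1 overexpressing cells given doxorubicin 25 µM after compound pretreatment; 18-22 h compound pretreatment then 72 h with doxorubicin before readout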
# CYP2C9 inh: blocks human cytochrome P450 2C9 | inhibition, % at 5 µM | CYP2C9 Supersomes, luciferin-H conversion, luminescence | 96,000 compounds, 20% hits | AID 777 | P11712;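 active = blocking of liver enzyme CYP2C9 beyond about 50% at 5 µM, limit read from the data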
# MRP resist rev: MRP-mediated drug resistance reversal; differential viability (reversal), % at 10 µM; AID 602; H69AR cells + 2 uM doxorubicin, CellTiter-Glo, 72 h; 85,000 compounds, 0.04% hits;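 active = viability drop by adding the cancer drug above about 55%, with treated viability meeting a 40% cutoff, limit read from the data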;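 also: larger differential means the compound sensitizes cells more to doxorubicin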
# CYP2C19 act: activators of human cytochrome P450 2C19; P33261; recombinant CYP2C19, luciferin-H EGE luminescence; active compounds read high; 0 = fully inhibited enzyme, 1 = untreated enzyme; activation factor at 5 µM; 96,000 tested, under 10 active; AID 1025;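 active = activation factor of at least 2 at 5 µM in the primary screen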
# A number is an active result; – = inactive; · = no result shown. The list is not random: actives were taken first. Their share in the collection is about 21%.
SMILES,CYP2C9 act,CYP2C19 inh,MRP-1 activ,CYP2C9 inh,MRP resist rev,CYP2C19 act
c1ccc(CSc2nnc(-c3ccncc3)o2)cc1,–,97.1,–,93.3,–,–
COc1cccc(NC(=O)Cn2c(SCC(=O)N3CCOCC3)nc3ccccc32)c1,–,71,–,80,–,–
N#Cc1ccc(CSc2nnc(-c3cccs3)n2-c2ccccc2)cc1,–,92.6,–,92.0,–,–
CCCCn1c(N(CCOC(C)=O)C(C)=O)nc2ccccc21,·,·,–,·,–,·
c1ccc(-c2nnc(CN3CCC4(CC3)OCCO4)o2)cc1,–,53.0,–,–,–,–
Cc1cc(C)n(S(=O)(=O)c2cc(C)c(C)cc2C)n1,–,–,–,–,–,–
COc1ccc(OCc2n[nH]c(=S)o2)cc1,–,–,–,89,–,–
CCn1c(SCc2nc3ccccc3s2)nnc1-c1ccccc1,–,99,–,–,–,–
COc1cccc(OC)c1Oc1ccc(C(F)(F)F)cn1,–,66,–,–,–,–
O=C1CC(c2ccc3c(c2)OCO3)Sc2nc3ccccc3n21 (stereo not drawn),–,60,–,64,–,–
COc1ccc(S(=O)(=O)n2cnc3cc(C)c(C)cc32)cc1,–,96,–,87,–,–
COc1ccccc1OCC(=O)Nc1ccc(S(=O)(=O)Nc2cc(C)nc(C)n2)cc1,–,–,–,–,–,–
Cc1ccc(CCSc2ccc(C(C)C)cc2)cn1,·,·,–,·,·,·
CCn1c(SCC(=O)NCCOC)nc2sc(C)c(C)c2c1=O,–,–,–,–,–,–
CN(C)CCCNS(=O)(=O)c1ccc(Oc2ncc(C(F)(F)F)cc2Cl)cc1,–,–,–,–,·,–
CCCCn1c(SCC(=O)N2CCOCC2)nnc1-c1cccs1,–,–,–,62.1,·,–
Cc1oc(-c2ccccc2F)nc1CS(=O)(=O)CC(=O)N1CCCCCC1,–,–,–,80.7,–,–
COC(=O)c1ccc(NC(=O)CN2C(=O)C3C4C=CC(C4)C3C2=O)cc1 (stereo not drawn),–,–,–,–,–,–
NC(=O)c1nn(-c2ccccc2)nc1NC(=O)Cn1nnc(-c2ccccc2)n1,·,·,–,·,·,·
Cc1nn(C)c(C)c1S(=O)(=O)N1CCCC(C(=O)N2CCN(c3ccccc3)CC2)C1 (stereo not drawn),–,58,–,–,–,–
CC1(O)c2ccccc2C(=O)N1Cc1ccccc1 (stereo not drawn),–,85,–,–,–,–
COCCn1c(Cc2ccccc2)nnc1SCc1ccc([N+](=O)[O-])cc1,·,·,–,·,·,·
Cc1nnc(SCC(=O)Nc2nc(-c3ccccc3)cs2)n1N,–,–,–,–,–,–
COc1ccc(C(=O)CSc2nnc(NC(=O)C3CC(=O)N(c4ccccc4C)C3)s2)cc1 (stereo not drawn),·,·,–,·,·,·
COc1ccc(C2c3ccc4ccccc4c3Oc3ncn(CCN4CCOCC4)c(=N)c32)cc1 (stereo not drawn),–,–,–,–,–,–
SMILES,CYP2C9 act,CYP2C19 inh,MRP-1 activ,CYP2C9 inh,MRP resist rev,CYP2C19 act
CC1=C(C(=O)OCc2ccccc2)C(c2ccccc2OC(F)F)NC(=O)N1 (stereo not drawn),–,–,–,–,–,–
C/C(=N\NC(=O)C(C)Nc1cccc(Cl)c1)c1ccc([N+](=O)[O-])cc1 (stereo not drawn),·,·,–,·,·,·
Cc1ccc(S(=O)(=O)N/N=C\c2cc([N+](=O)[O-])ccc2Cl)cc1,–,62.2,–,–,·,–
Cc1cc(NCCO)c2cc(O)ccc2n1,–,–,–,–,·,–
Clc1ccc(CSc2nnc(CNc3cccc(Cl)c3)o2)cc1,–,53,–,–,–,–
Cc1ccc(CNC(=O)C2CC(=O)OC23CCCC3)c(C)c1 (stereo not drawn),·,·,–,·,–,·
CCOC(=O)C1CCN(C(=O)COc2cccc(C)c2)CC1,–,81.3,–,–,–,–
CC(C)C(OC(=O)c1cc2sccc2n1C)C(=O)NCC1CCCO1 (stereo not drawn),–,56.5,–,–,–,–
C=CCNC(=O)c1onc(CSc2ccc(F)cc2)c1C(=O)O,–,–,–,–,·,–
Cc1ccccc1OCCCCn1cnc2ccccc21,–,60.8,–,–,–,–
CCOC(=O)c1sc(NC(=O)CSc2n[nH]c(-c3ccncc3)n2)c(C#N)c1C,–,–,–,51,–,–
Cc1ccccc1C(=O)Oc1ccc(Sc2ccc(O)cc2)cc1,–,–,–,–,·,–
C=CCOC(=O)CC(NC(=O)c1ccccc1)c1ccccc1 (stereo not drawn),–,95.7,–,93.6,–,–
COc1cc(OC)c(NS(=O)(=O)c2ccc(Cl)c(C(=O)OC(C)C(=O)N3CCCC3)c2)cc1Cl (stereo not drawn),·,·,–,·,·,·
COC(=O)c1ccc(NC(=O)C23CCC(C)(C(=O)O2)C3(C)C)cc1 (stereo not drawn),–,–,–,–,–,–
CCCN(CC(=O)Nc1cc(Cl)cc(Cl)c1)CC(=O)Nc1ccc(F)c(F)c1F,·,·,–,·,·,·
COc1cc(SC)ccc1C(=O)N(C)Cc1ccccc1,–,97.5,–,–,·,–
Cc1ccc(C(=O)NCCSc2ccc(Cl)cc2)cc1S(=O)(=O)Nc1ccccc1,–,–,–,52,·,–
COC(=O)c1ccccc1NC(=O)CN(c1ccc(OC)cc1)S(C)(=O)=O,·,·,–,·,–,·
CCC(C)c1ccc(NC(=S)NCc2cccs2)cc1 (stereo not drawn),–,58,–,–,–,–
Cc1ccccc1-n1c(SC/C(O)=C(\C#N)c2nc3ccccc3[nH]2)nnc1-c1ccncc1,–,86,–,95,–,–
Cc1c(/C=N/NC(=O)c2cc(=O)[nH]c(=O)[nH]2)c2ccccn2c1C(=O)c1ccccc1,–,–,–,50,·,–
CCOC(=O)N1CCC2(CC1)C(C(=O)C13CC4CC(CC(C4)C1)C3)C2(C#N)C#N (stereo not drawn),–,67.0,–,51.8,–,–
CN(C)S(=O)(=O)c1ccc(/C(O)=C2/C(=O)C(=O)N(CCN3CCCCC3)C2c2cccnc2)cc1 (stereo not drawn),·,·,·,·,–,·
Nc1cc(C(=O)c2cccs2)ccc1Cl,–,87,·,–,–,–
CC(C)COP(=O)(c1ccc(N(C)C)cc1)C(O)c1ccncc1 (stereo not drawn),–,72,–,58,–,–
O=C(NNC(=O)c1cccc(S(=O)(=O)N2CCN(c3ccccc3)CC2)c1)c1ccc(Cl)cc1,·,·,10.2,·,·,·
COc1ccccc1OCC(=O)Nc1nnc(-c2ccco2)s1,–,–,–,–,–,–
COCC(C)OC(=O)/C(C#N)=C\c1coc2ccc(C)cc2c1=O (stereo not drawn),·,·,–,·,·,·
O=C(Oc1ccc2c(c1)OCO2)c1ccncc1,–,82,–,65,–,–

# Source: PubChem
